The structures appear in SMILES notation. About 83,000 compounds went through this panel and 20% of them were active in at least one assay; those are over-represented in the sample as a whole.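 In brief: 96-well plates, 48 h treatment, single concentration, percent growth endpoint.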 A number with no mark means an inactive call. Active and inactive are the calls of the source. Rule for the calls: active = growth percent below 10; inactive = the rest.

These results are taken from PubChem BioAssay (NCI).

Test systems include NCI-H23 lung; NCI-H226 lung; NCI-H322M lung; HOP-62 NSCLC; NCI-H460 lung; HOP-92 NSCLC; NCI-H522 lung; A549/ATCC NSCLC; 786-0 renal; COLO 205 colon.
Test in all cases: NCI-60 one-dose screen, 48 h (100 = growth as untreated, 0 = no growth, -100 = all killed)
Holding throughout (settings): 10 µM unless noted

With `CCN(CC)CCN1C(=O)c2c(c(C)c3c(oc4ccc(O)cc43)c2C)C1=O`, the growth was 47.3% in the assay on NCI-H23 lung; 70% in the assay with NCI-H226 lung; 33.2% in the assay with NCI-H322M lung; 80.7% with HOP-62 NSCLC; -45.6% (active) with NCI-H460 lung; 91.7% in the assay on HOP-92 NSCLC. Moreover, the growth with NCI-H522 lung was 68.2%; in the assay with A549/ATCC NSCLC, 20.6%; in the assay on 786-0 renal, -36.2% (active); in the assay on COLO 205 colon, 83.2%.
`CCOC(=O)c1c(C)nc2ccccc2c1/C=C/c1ccccc1`: the growth in the assay on NCI-H23 lung was 51%; with NCI-H226 lung, 74.3%; with NCI-H322M lung, 95.5%; in the assay with HOP-62 NSCLC it was 93.8%; with NCI-H460 lung it was 86.9%; with HOP-92 NSCLC, 79.7%. For the same molecule, the growth in the assay on NCI-H522 lung is 54.7%; in the assay on A549/ATCC NSCLC, 57.1%; in the assay on 786-0 renal, 88.6%; with COLO 205 colon it was 84.1%.
Regarding `COc1ccc(C(=O)Cn2c(C(=O)c3ccc(OC)cc3)nc3ccccc32)cc1`, the growth was 50.5% in the assay with NCI-H23 lung; 37.4% in the assay on NCI-H226 lung; 76.6% with NCI-H322M lung; 37.8% with HOP-62 NSCLC; 10.5% in the assay with NCI-H460 lung; 45.2% in the assay on HOP-92 NSCLC. In addition, the growth was -27.7% (active) with NCI-H522 lung, 41.3% with A549/ATCC NSCLC, 36.3% in the assay with 786-0 renal and 38.8% in the assay on COLO 205 colon.
As to `Cn1cc(-c2nn3cc(-c4cccs4)nc3s2)c2cc(F)ccc21`, the growth was 58% in the assay on NCI-H23 lung; 67% in the assay on NCI-H226 lung; 50.1% in the assay with NCI-H322M lung; 28.4% in the assay on HOP-62 NSCLC; 8.02% (active) in the assay on NCI-H460 lung; 39.6% with HOP-92 NSCLC. Further, the growth in the assay on NCI-H522 lung is 5.4% (active); in the assay with A549/ATCC NSCLC, 37.7%; in the assay on 786-0 renal it was 49.2%; in the assay on COLO 205 colon it was 22%.
With `CCCCCN(CCCCC)CC(O)c1cc(C)c2ccc3cc(C(C)C)ccc3c2c1` (stereo not given), the growth in the assay on NCI-H23 lung was -52.1% (active); in the assay with NCI-H226 lung, 78.9%; in the assay with NCI-H322M lung, 76.7%; in the assay on HOP-62 NSCLC, 20%; with NCI-H460 lung, 6.03% (active); in the assay with HOP-92 NSCLC it was -43.6% (active). The growth with NCI-H522 lung is -62.4% (active); with A549/ATCC NSCLC, 3.86% (active); in the assay on 786-0 renal it was -80.5% (active); in the assay on COLO 205 colon, -14.9% (active).
In the case of `O=C(Cc1cccc(OC(F)(F)F)c1)Nc1ccc(CCCCc2nnc(NC(=O)Cc3ccccn3)s2)nn1`, the growth is 80.3% with NCI-H23 lung; 60.6% in the assay on NCI-H226 lung; 39.8% in the assay on NCI-H322M lung; 74.5% in the assay with HOP-62 NSCLC; 74.2% in the assay on NCI-H460 lung; -4.64% (active) in the assay on HOP-92 NSCLC. The growth in the assay on NCI-H522 lung is 44.3%; in the assay on A549/ATCC NSCLC, 43.2%; in the assay with 786-0 renal, 46.3%; with COLO 205 colon, 88.8%.
In the case of `Cc1nn(-c2cc(NC3CCC(O)CC3)c3c(=O)[nH]c(CCC(F)(F)F)cc3c2)c2c1C(=O)CC(C)(C)C2` (stereo not given), the growth in the assay on NCI-H23 lung is 20.3%; in the assay with NCI-H226 lung, 67.8%; in the assay on NCI-H322M lung, 56.5%; in the assay on HOP-62 NSCLC, 44%; with NCI-H460 lung, 21%; in the assay on HOP-92 NSCLC, 54.5%. In addition, the growth in the assay with NCI-H522 lung is 49.5%; in the assay on A549/ATCC NSCLC it was 38.8%; in the assay on 786-0 renal, 43.9%; with COLO 205 colon it was 36.9%.
In the case of `COC(=O)C(Cc1ccccc1)NC(=O)c1ccc(NC(=O)c2[nH]c(C)c(Cl)c2Cl)c(OC(C)C)c1` (stereo not given), the growth in the assay with NCI-H23 lung is 70%; with NCI-H226 lung, 88.6%; with NCI-H322M lung, 102%; in the assay with HOP-62 NSCLC, 90.3%; in the assay with NCI-H460 lung it was 6.05% (active); in the assay on HOP-92 NSCLC, 101%. In addition, the growth with NCI-H522 lung is 93.9%; with A549/ATCC NSCLC it was 6.57% (active); with 786-0 renal, 39.5%; with COLO 205 colon, 102%.
As for `C=CC(=O)Nc1ccc(Nc2nccc(-c3ccc(N4CCCC4)c(C#N)c3)n2)cc1`, the growth with NCI-H23 lung was 62.1%; in the assay with NCI-H226 lung, 52.7%; in the assay with NCI-H322M lung, 41.2%; in the assay with HOP-62 NSCLC, 19.2%; in the assay on NCI-H460 lung, 0.189% (active); with HOP-92 NSCLC, 60.9%. Moreover, the growth with NCI-H522 lung is 12.4%; with A549/ATCC NSCLC, 14.7%; in the assay with 786-0 renal, -67.4% (active); in the assay with COLO 205 colon it was 7.29% (active).
For `O=C1/C(=C\c2cccc3nccnc23)SC(=S)N1CCc1ccc(O)cc1`, the growth is 93.7% with NCI-H23 lung; 95.4% in the assay with NCI-H226 lung; 96.4% in the assay with NCI-H322M lung; 99.5% in the assay on HOP-62 NSCLC; 105% with NCI-H460 lung; -0.0093% (active) in the assay on HOP-92 NSCLC. Moreover, the growth in the assay with NCI-H522 lung was 81.9%; in the assay with A549/ATCC NSCLC, 100%; in the assay on 786-0 renal, 94.8%; in the assay on COLO 205 colon, 118%.
For the molecule `Cc1nc2c(c(=O)[nH]1)C(c1ccccc1)c1ccc3ccccc3c1O2` (stereo not given), the growth with NCI-H23 lung was 50.4%; with NCI-H226 lung, 62.5%; in the assay on NCI-H322M lung, 59.1%; in the assay with HOP-62 NSCLC it was 20.2%; with NCI-H460 lung, 20.5%; with HOP-92 NSCLC it was 24.7%. The growth was -31.4% (active) in the assay with NCI-H522 lung, 40.2% in the assay with A549/ATCC NSCLC, 25% in the assay on 786-0 renal and 72.9% in the assay with COLO 205 colon.
`C=C(C)[C@@H]1CC[C@]2(C)[C@H](CC=C3[C@@H]4CC(C)(C)CC[C@]4(CO)CC[C@]32C)[C@@]1(C)CCCN`: the growth in the assay on NCI-H23 lung was 68.7%; in the assay on NCI-H226 lung, 95.9%; with NCI-H322M lung, 54.6%; with HOP-62 NSCLC, 63.9%; in the assay with NCI-H460 lung, -93.2% (active); in the assay with HOP-92 NSCLC, 42.5%. The growth with NCI-H522 lung was -40.1% (active); in the assay on A549/ATCC NSCLC, -71% (active); with 786-0 renal, 32.6%; in the assay with COLO 205 colon it was -56.8% (active).
`C=C1CC[C@@H]2C(C)(C)[C@@H](O)CC[C@@]2(C)[C@@H]1COc1ccc2ccc(=O)oc2c1`: the growth is 75.3% with NCI-H23 lung; 66.1% in the assay with NCI-H226 lung; 109% in the assay with NCI-H322M lung; 103% in the assay on HOP-62 NSCLC; 87.8% in the assay on NCI-H460 lung; 86.8% in the assay with HOP-92 NSCLC. Besides, the growth in the assay on NCI-H522 lung is 66.9%; in the assay with A549/ATCC NSCLC, 58.7%; in the assay with 786-0 renal it was 89.6%; in the assay on COLO 205 colon it was 92%.
